The values that follow come from PubChem BioAssay (EPA / NIEHS).

Each structure is given as a SMILES string. Results filed as inconclusive are left out. Activity calls are given as the source filed them. Rule for the calls: active = hit-call score of the fitted dose curve at least 0.9, where 1 is the maximum; inconclusive = response in the unintended direction; inactive = score below 0.9.

Hepatocyte nuclear factor 4-alpha (Homo sapiens), sequence (P41235 whole entry, looked up): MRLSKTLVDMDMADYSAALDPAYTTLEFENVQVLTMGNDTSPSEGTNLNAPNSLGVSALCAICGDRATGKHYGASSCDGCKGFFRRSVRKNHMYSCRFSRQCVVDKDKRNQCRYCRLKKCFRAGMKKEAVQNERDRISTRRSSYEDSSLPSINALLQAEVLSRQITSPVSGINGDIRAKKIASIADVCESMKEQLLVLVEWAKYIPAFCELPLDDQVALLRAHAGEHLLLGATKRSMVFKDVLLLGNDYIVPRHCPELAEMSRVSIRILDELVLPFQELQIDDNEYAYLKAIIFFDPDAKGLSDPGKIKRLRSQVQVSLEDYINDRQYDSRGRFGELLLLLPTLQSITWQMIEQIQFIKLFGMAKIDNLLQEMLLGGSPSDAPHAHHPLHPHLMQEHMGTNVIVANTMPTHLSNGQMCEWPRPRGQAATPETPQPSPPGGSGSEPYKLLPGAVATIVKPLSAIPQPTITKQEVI

This assay deals with Hepatocyte nuclear factor 4-alpha (Homo sapiens) (UniProt P41235). The assay can be described thus: ATG_HNF4a_TRANS: Attagene TRANS-FACTORIAL HepG2 Assay for human Hepatocyte Nuclear Factor 4 alpha (HNF4a) (AID 2282982). Conditions: HepG2 HNF4a transactivation reporter, mRNA readout. The method, then:
ATG_TRANS is a cell-based, multiplexed-readout assay that uses HepG2, a human liver cell line, with measurements taken at 24 hours after chemical dosing in a 24-well plate.ATG_HNF4a_TRANS is one of 30 assay component(s) measured or calculated from the ATG_TRANS assay. It is designed to make measurements of mRNA induction, a form of inducible reporter, as detected with fluorescence intensity signals by Reverse transcription polymerase chain reaction (RT-PCR) and Capillary electrophoresis technology.Data from the assay component ATG_HNF4a_TRANS was analyzed into 1 assay endpoint. This assay endpoint, ATG_HNF4a_TRANS, was analyzed in the positive analysis fitting direction relative to DMSO as the negative control and baseline of activity. Using a type of inducible reporter, measures of mRNA for gain-of-signal activity can be used to understand the reporter gene at the transcription factor-level as they relate to the gene HNF4A. Furthermore, this assay endpoint can be referred to as a primary readout, because this assay has produced multiple assay endpoints where this one serves a reporter gene function. To generalize the intended target to other relatable targets, this assay endpoint is annotated to the nuclear receptor intended target family, where the subfamily is orphan.
Human liver HepG2 cells are transiently transfected with multiple reporter transcription units (MRTUs) in 6-well plates using FuGene 6 reagent (Roche; 3 ml FuGene/1 mg DNA). The MRTU constructs are regulated by a cis-regulating element (promoter). […] A major difference between the CIS and TRANS system is that in CIS activities of endogenous TFs are measured, whereas the TRANS assay evaluates changes in activities of exogenous, chimeric NR-Gal4 proteins. […] At the end of 24 hour incubation, total RNA was isolated using TriZol reagent (Invitrogen). The isolated RNA is then reverse-transcribed using oligo(dT) primer and Mo-MLV reverse transcriptase (Invitrogen) with DNAse I (Ambion) treatment for 30 min. The one-tenth of the produced cDNA was amplified by PCR using Taq DNA polymerase (Invitrogen) and two reporter sequence-specific primers. The PCR products were fluorescently labeled by primer extension with 6-arboxyfluorescein (6-FAM) 5'-labeled reporter sequence-specific primer (2 min at 95 C, 20 s at 68 C and 10 min at 72 C) and these products were digested with 5U of HpaI (New England Biolabs) for 2h at 37 C. The fragments were purified using Qiaquick PCR columns (Qiagen), analyzed on an ABI 3130xL genetic analyzer (Applied Biosystems) with peak positions identified by using a set of X-rhodamine (ROX)-labeled MapMarker1000 molecular weight standards (BioVentures). The raw capillary electrophoresis data was processed using Attagraph software (Attagene).
On to `Nc1ccc(Br)cc1`, for which the result was inactive. As to `O=CCCl`, the call was inactive. Still for that read-out and setting: in the case of `Cc1cc(Cl)ccc1O` it was “inactive”; in that of `CN(C1CCCCC1)C1CCCCC1`, “inactive”; in that of `CCOP(=S)(OCC)OP(=S)(OCC)OCC`, “inactive”. On to `O=C1c2ccccc2C(=O)C1C(=O)C(c1ccccc1)c1ccc(Cl)cc1` (stereo not given), for which the outcome was inactive. Regarding `Clc1cnc(Oc2ccc(Oc3ncc(Cl)cc3Cl)cc2)c(Cl)c1`, the call was inactive. In the case of `O=NN1CCCCCCC1`, the outcome was inactive. `CN(C)CCN(C)C`: the compound was called inactive. Still for that read-out and setting: the result for `COP(=S)(OC)Oc1cc(Cl)c(I)cc1Cl` reads “inactive”; that for `NC(=O)CCl`, “inactive”. As to `CN(C)C(=S)S`, the outcome was inactive. Still for that read-out and setting: the result for `Clc1cccc(Cl)c1Cl` reads “inactive”; that for `O=c1nc(O)n(Cl)c(=O)n1Cl`, “inactive”. Still for that read-out and setting: the result for `CC(=O)C(F)(F)C(F)(F)F` reads “inactive”; that for `C=CC(F)(C(F)(F)F)C(F)(F)C(F)(F)F` (stereo not given), “inactive”; that for `O=C/C(Cl)=C(/Cl)C(=O)O`, “inactive”.

With `CCOP(=S)(OCC)Oc1ccc(Cl)cc1Cl`, the compound was classed as inactive. The term AC50 denotes the midpoint of the concentration-response curve, whichever way the signal moves. In the case of `C=CC(=O)OCC(COC(=O)C=C)(COC(=O)C=C)COC(=O)C=C`, the AC50 is 44.6 µM (active). On to `C[CH2][Hg][S]c1ccccc1C(=O)O`, for which the call was inactive. As to `Cl[C@H]1OCCO[C@@H]1Cl`, the result was inactive. Still for that read-out and setting: the result for `CC(c1ccc(O)cc1)c1ccc(O)cc1` reads “inactive”; that for `Nc1cccnc1`, “inactive”; that for `CCCCCCCCBr`, “inactive”. For the compound `CN(C)c1ccc(N=O)cc1`, the call was inactive. The same measure, in the same setting: in the case of `O=C(NC(=O)c1c(F)cccc1F)Nc1ccc(Cl)cc1` it was “inactive”; in that of `O=C(NC(=O)c1c(F)cccc1F)Nc1cc(Cl)c(F)c(Cl)c1F`, “inactive”.

For `CCOc1cc(C=O)ccc1O`, the compound was classed as inactive. Regarding `CC(=O)CN(CC(C)=O)N=O`, the outcome was inactive. Same read-out and setting: in the case of `C=CCCl` it was “inactive”. For the compound `[Cl][Sn]([c]1ccccc1)([c]1ccccc1)[c]1ccccc1`, the AC50 was 0.228 µM (active). For the compound `O=C(Nc1ccc(Br)cc1)c1cc(Br)cc(Br)c1O`, the compound was classed as inactive.

For the compound `CC(C)(COCC1CO1)COCC1CO1` (stereo not given), the call was inactive.

With `COc1nn(C(=O)NS(=O)(=O)c2ccccc2OC(F)(F)F)c(=O)n1C`, the outcome was inactive. The same measure, in the same setting: the result for `O=C(Cc1ccccc1)OCCc1ccccc1` reads “inactive”; that for `NC(=O)c1ccc(N)nc1`, “inactive”; that for `C=CCOC(F)(C(F)(F)F)C(F)(F)F`, “inactive”. Same read-out and setting: in the case of `CNC(=O)CSP(=O)(OC)OC` it was “inactive”; in that of `O=S(=O)(F)C(F)(F)C(F)(F)C(F)(F)C(F)(F)F`, “inactive”. With `Cc1ccc2nc3sc(=O)sc3nc2c1`, the AC50 is 6.47 µM (active).
